In PubChem BioAssay:
Calls of active or inactive are those of the source. Unless noted, no rule for the calls is given here.

Legend:
[1] = test system: XIP peptide (Xip251-270) binding; experiment: small-molecule binders of XIP peptide, primary screen, biochemical, small-molecule microarray, fluorescence 635/667 nm, 0.1 µg/mL protein (AID 1182); settings: fluorescent protein binding, 635 nm, higher = more signal, called active from +8 up or from −8 down
[2] = test system: XIP peptide (Xip251-270); experiment: small-molecule binders of XIP peptide, primary screen, biochemical, small-molecule microarray, fluorescence 635/667 nm, 0.5 µg/mL protein (AID 1183); settings: small-molecule microarray binding, fluorescence 635 nm; higher = more signal
[3] = Plasmodium falciparum growth inhibition, primary screen, strain 3D7, DAPI fluorescence, 100 nL (AID 1184);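 also: parasites grown inside human red blood cells in medium with human serum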; settings: P. falciparum 3D7 growth, 3 d, higher = more signal
[4] = target: Homeobox protein Hox-A13 (Mus musculus) (UniProt Q62424); experiment: inhibitors of HoxA13-DNA binding, primary screen, biochemical, fluorescence polarization, labeled oligonucleotide (AID 1185); settings: 15 min, higher = more signal, called active from +8 up or from −8 down
Homeobox protein Hox-A13 (Mus musculus), sequence (Q62424 whole entry, looked up): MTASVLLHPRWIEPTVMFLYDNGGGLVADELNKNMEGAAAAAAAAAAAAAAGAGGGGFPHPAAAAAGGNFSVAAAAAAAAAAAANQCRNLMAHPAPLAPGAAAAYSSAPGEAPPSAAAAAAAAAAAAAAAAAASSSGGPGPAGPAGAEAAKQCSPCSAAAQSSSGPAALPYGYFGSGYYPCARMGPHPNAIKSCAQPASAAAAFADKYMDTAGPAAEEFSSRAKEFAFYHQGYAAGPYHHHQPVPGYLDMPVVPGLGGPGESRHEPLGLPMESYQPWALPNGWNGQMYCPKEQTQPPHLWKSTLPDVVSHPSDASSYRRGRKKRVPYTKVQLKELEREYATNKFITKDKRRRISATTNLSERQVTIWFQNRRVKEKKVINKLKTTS

[5] = inhibitors of hydroxyurea-induced Chk1 phosphorylation, primary screen, imaging, HeLa, phospho-Chk1 antibody, percent positive cells (AID 1186); settings: hydroxyurea-induced phospho-Chk1 immunofluorescence imaging, higher = more signal
[6] = inhibitors of hydroxyurea-induced Chk1 phosphorylation, primary screen, imaging, HeLa, phospho-Chk1 nuclear intensity (AID 1187); settings: hydroxyurea-induced phospho-Chk1 immunofluorescence imaging, higher = more signal

With COCCOC(=O)N1C(=O)[C@@]2(c3cc(C#CC4=CCCCC4)ccc31)[C@H](c1ccc(OCCO)cc1)N1[C@H](c3ccccc3)[C@H](c3ccccc3)OC(=O)[C@H]1[C@@H]2C(=O)NC[C@H](O)c1ccccc1 the composite z-score [1] was 0.575 (inactive), the composite z-score [2] was 0.622 and the z-score [3] was -2.1. The z-score [4] was 1.86 (inactive), the z-score [5] was 0.107 (inactive) and the z-score [6] was 0.576 (inactive).

With CC(C)N1CC=CC23O[C@@H]4C=CCOC(=O)[C@@H]4[C@H]2C(=O)N(CCCO)[C@@H]3C1=O (some centres not stated) the composite z-score [1] was 0.816 (inactive), the composite z-score [2] was 0.749 and the z-score [3] was -1.91. For the same compound, the z-score [4] was -3.62 (inactive), the z-score [5] was 0.762 (inactive) and the z-score [6] was 0.0478 (inactive).

With O=C1OCC=C[C@H]2OC34C=CCN(Cn5nnc6ccccc65)C(=O)[C@H]3N(CCCO)C(=O)[C@@H]4[C@@H]12 (some centres not stated) the composite z-score [1] was 0.206 (inactive), the composite z-score [2] was 0.155 and the z-score [3] was -1.88. The z-score [4] was -1.9 (inactive), the z-score [5] was -0.242 (inactive) and the z-score [6] was -0.228 (inactive).

For COC(=O)[C@@]1(Cc2ccc(OC)cc2)[C@@H]2C(=CC(=O)[C@H]2CC(=O)C(=O)N(C)C)CN1C(=O)c1ccccc1, the composite z-score [1] was 0.0312 (inactive), the composite z-score [2] was 0.739 and the z-score [3] was -1.73. For the same compound, the z-score [4] was -3.95 (inactive), the z-score [5] was -0.246 (inactive) and the z-score [6] was -0.0503 (inactive).

In the case of CO[C@H]1O[C@H](CO)[C@@H](OC(=O)Nc2ccc3c(c2)OCO3)[C@H](OC(=O)c2cc3ccccc3[nH]2)[C@H]1OC(=O)c1cc2ccccc2[nH]1, the composite z-score [1] was 0.472 (inactive), the composite z-score [2] was 0.374 and the z-score [3] was -0.603. For the same compound, the z-score [4] was -4.88 (inactive), the z-score [5] was -0.308 (inactive) and the z-score [6] was -0.227 (inactive).

For COC(=O)[C@@]1(Cc2ccccc2)[C@H]2c3cc(C(=O)N(C)C)n(CCN4CNCC4=O)c3C[C@H]2CN1C(=O)c1ccccc1, the composite z-score [1] was 0.858 (inactive), the composite z-score [2] was 1.01 and the z-score [3] was -0.17. The z-score [4] was -2.94 (inactive), the z-score [5] was -0.232 (inactive) and the z-score [6] was -0.33 (inactive).

In the case of CC(C)(C)OC(=O)CC[C@]1(C(=O)NCc2ccccc2)N=C(c2ccc(OCCCO)cc2)O[C@H]1c1ccccc1CN=[N+]=[N-], the composite z-score [1] was 0.333 (inactive), the composite z-score [2] was 0.688 and the z-score [3] was -2.39. The z-score [4] was -1.28 (inactive), the z-score [5] was -0.654 (inactive) and the z-score [6] was -0.865 (inactive).

With O=C1O[C@@H](c2ccccc2)[C@@H](c2ccccc2)N2[C@@H](c3ccccc3OCCO)[C@]3(C(=O)Nc4ccc(C#CCCO)cc43)[C@@H](C(=O)N3CCCCCCC3)[C@H]12 the composite z-score [1] was 8.49 (active), the composite z-score [2] was 1.02 and the z-score [3] was -2.23. The z-score [4] was 3.66 (inactive), the z-score [5] was -0.333 (inactive) and the z-score [6] was -0.462 (inactive).

In the case of COc1ccc([Si](C)(C)[C@@H]2[C@@H](CCn3cc([C@H](O)c4ccccc4)nn3)O[C@]3(C(=O)N(Cc4ccc(N5CCC5=O)cc4)c4ccccc43)[C@H]2C)cc1, the composite z-score [1] was -0.325 (inactive), the composite z-score [2] was 0.641 and the z-score [3] was -2.47. For the same compound, the z-score [4] was -2.32 (inactive), the z-score [5] was -0.169 (inactive) and the z-score [6] was 0.663 (inactive).

In the case of COC(=O)[C@@]1(Cc2ccc(OC)cc2)[C@H]2c3cc(C(=O)N(C)C)n(CCO)c3C[C@H]2CN1C(=O)c1ccccc1, the composite z-score [1] was -0.509 (inactive), the composite z-score [2] was -0.947 and the z-score [3] was 0.302. The z-score [4] was -4.38 (inactive), the z-score [5] was 0.931 (inactive) and the z-score [6] was 0.524 (inactive).

For CC(CO)N1C(=O)[C@@H]2[C@H]3C(=O)OCC=C[C@H]3OC23C=CCN(C(C)(C)C)C(=O)[C@@H]13 (some centres not stated), the composite z-score [1] was -0.316 (inactive), the composite z-score [2] was 0.0576 and the z-score [3] was 0.293. The z-score [4] was -5.22 (inactive), the z-score [5] was 0.0116 (inactive) and the z-score [6] was -0.602 (inactive).

For [N-]=[N+]=Nc1ccccc1C[C@]1(C(=O)N2CCOCC2)N=C(c2ccc(OCCCO)cc2)O[C@H]1c1ccccc1, the composite z-score [1] was 0.511 (inactive), the composite z-score [2] was 0.748 and the z-score [3] was -2.03. For the same compound, the z-score [4] was -5.32 (inactive), the z-score [5] was -0.47 (inactive) and the z-score [6] was -0.106 (inactive).

For O=C1O[C@@H](c2ccccc2)[C@@H](c2ccccc2)N2[C@@H](c3ccc(OCCO)cc3)[C@]3(C(=O)Nc4ccccc43)[C@@H](C(=O)O)[C@H]12, the composite z-score [1] was 0.442 (inactive), the composite z-score [2] was -0.105 and the z-score [3] was -1.29. For the same compound, the z-score [4] was -6.16 (inactive), the z-score [5] was -0.33 (inactive) and the z-score [6] was -0.413 (inactive).

For O=C(NCC(F)(F)F)[C@@H]1c2ccccc2C(=O)N(Cc2cc(F)cc(C(F)(F)F)c2)[C@H]1c1ccc(CO)cc1, the composite z-score [1] was 0.0811 (inactive), the composite z-score [2] was 0.663 and the z-score [3] was -1.25. For the same compound, the z-score [4] was -2.64 (inactive), the z-score [5] was -0.0626 (inactive) and the z-score [6] was -0.205 (inactive).

In the case of COCCCNC(=O)[C@@]1(Cc2ccccc2CN=[N+]=[N-])N=C(c2ccc(OCCCO)cc2)O[C@H]1c1ccccc1, the composite z-score [1] was 1.38 (inactive), the composite z-score [2] was 0.789 and the z-score [3] was -2.37. For the same compound, the z-score [4] was -6.47 (inactive), the z-score [5] was -0.371 (inactive) and the z-score [6] was -0.349 (inactive).

In the case of CC(=O)NCCCC[C@@H]1NC(=O)[C@@H]2C[C@H](C(=O)NCCCC[N+](C)(C)C)[C@H](c3ccc(O)cc3)N2C1=O, the composite z-score [1] was 2.41 (inactive), the composite z-score [2] was 0.842 and the z-score [3] was -0.859. The z-score [4] was 0.749 (inactive), the z-score [5] was -0.508 (inactive) and the z-score [6] was -0.589 (inactive).

With C#CCN([C@@H](Cc1ccc(O)cc1)C(=O)OC)[C@@H](/C=C/C1CC1)[C@H](O)Cc1ccccc1 the composite z-score [1] was -0.297 (inactive), the composite z-score [2] was -0.331 and the z-score [3] was 0.501. For the same compound, the z-score [4] was -7.49 (inactive), the z-score [5] was -0.453 (inactive) and the z-score [6] was -0.368 (inactive).

In the case of COC(=O)C(CC#Cc1ccc2c(c1)[C@]1(C(=O)N2)[C@H](C(=O)N2CCN(c3ncccn3)CC2)[C@H]2C(=O)O[C@H](c3ccccc3)[C@H](c3ccccc3)N2[C@@H]1c1ccc(OCCO)cc1)C(=O)OC, the composite z-score [1] was 1.22 (inactive), the composite z-score [2] was 0.809 and the z-score [3] was -1.97. The z-score [4] was 1.63 (inactive), the z-score [5] was -0.162 (inactive) and the z-score [6] was -0.285 (inactive).

For Cc1ccc(S[C@]2(C(=O)NCC(F)(F)F)CC(=O)N(C3CCCCC3)[C@@H]2c2ccc(CO)cc2I)cc1, the composite z-score [1] was -0.0988 (inactive), the composite z-score [2] was 0.735 and the z-score [3] was -0.142. The z-score [4] was -3.45 (inactive), the z-score [5] was 0.148 (inactive) and the z-score [6] was 0.594 (inactive).

In the case of C=CCC(OC(C)=O)[C@@H]1[C@@H](N(Cc2cccc3ccccc23)C(=O)Cc2ccc(OC)cc2)c2cc(OCCCO)ccc2N1C(=O)c1ccc2ccccc2n1 (some centres not stated), the composite z-score [1] was 1.24 (inactive), the composite z-score [2] was -0.248 and the z-score [3] was -2.54. The z-score [4] was -2.7 (inactive), the z-score [5] was -2.34 (inactive) and the z-score [6] was -1.44 (inactive).

With Cc1cc(C)c(C(O)C2C=CC3C(=O)NC(=O)C3N2Nc2ccc(Cl)cc2Cl)c(C)c1 (configuration not stated) the composite z-score [1] was 0.696 (inactive), the composite z-score [2] was 0.179 and the z-score [3] was 0.17. For the same compound, the z-score [4] was -3.47 (inactive), the z-score [5] was 0.73 (inactive) and the z-score [6] was 0.314 (inactive).

In the case of COc1ccc([Si](C)(C)[C@@H]2[C@@H](CC(=O)N(CCO)Cc3ccccc3)O[C@]3(C(=O)N(c4ccccc4)c4ccccc43)[C@H]2C)cc1, the composite z-score [1] was 0.153 (inactive), the composite z-score [2] was 0.38 and the z-score [3] was -2.54. The z-score [4] was -5.59 (inactive), the z-score [5] was -1.11 (inactive) and the z-score [6] was -0.327 (inactive).
